Test results taken from the supplement of paper PMC11732987, “Enantioselective OTUD7B fragment discovery through chemoproteomics screening and high-throughput optimisation” (Communications Chemistry, 2025).

Key:
Test in all cases: log2 ratio of Biotin-Ahx-Ub-VS probe labelling (fragment/DMSO); higher = less target engagement (more negative = stronger competition), active = hit call of the paper (q ≤ 0.05, log2 ratio ≤ -1)
Details in all cases: compound concentration: 200 uM; treatment time: 3 h
[1] = target: USP34 (UniProt Q70CQ2)
Procedure, shortened: (§1)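 HEK293T lysate in Tris/CHAPS/IGEPAL buffer with protease inhibitors (495 µg per sample) was given fragment at 200 µM or vehicle for 3 h, in triplicate. It then received Biotin-Ahx-Ub-VS at 0.5 µM final for 1 h. Labelled DUBs were NeutrAvidin-enriched, digested with LysC and trypsin, and run by diaPASEF LC-MS/MS. Values are average log2 fragment/vehicle ratios by unpaired t-test on global-median-normalised Spectronaut quantities of proteins with ≥2 unique peptides.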

[2] = target: T1, USP36 (UniProt Q9P275)
T1 sequence (whole entry): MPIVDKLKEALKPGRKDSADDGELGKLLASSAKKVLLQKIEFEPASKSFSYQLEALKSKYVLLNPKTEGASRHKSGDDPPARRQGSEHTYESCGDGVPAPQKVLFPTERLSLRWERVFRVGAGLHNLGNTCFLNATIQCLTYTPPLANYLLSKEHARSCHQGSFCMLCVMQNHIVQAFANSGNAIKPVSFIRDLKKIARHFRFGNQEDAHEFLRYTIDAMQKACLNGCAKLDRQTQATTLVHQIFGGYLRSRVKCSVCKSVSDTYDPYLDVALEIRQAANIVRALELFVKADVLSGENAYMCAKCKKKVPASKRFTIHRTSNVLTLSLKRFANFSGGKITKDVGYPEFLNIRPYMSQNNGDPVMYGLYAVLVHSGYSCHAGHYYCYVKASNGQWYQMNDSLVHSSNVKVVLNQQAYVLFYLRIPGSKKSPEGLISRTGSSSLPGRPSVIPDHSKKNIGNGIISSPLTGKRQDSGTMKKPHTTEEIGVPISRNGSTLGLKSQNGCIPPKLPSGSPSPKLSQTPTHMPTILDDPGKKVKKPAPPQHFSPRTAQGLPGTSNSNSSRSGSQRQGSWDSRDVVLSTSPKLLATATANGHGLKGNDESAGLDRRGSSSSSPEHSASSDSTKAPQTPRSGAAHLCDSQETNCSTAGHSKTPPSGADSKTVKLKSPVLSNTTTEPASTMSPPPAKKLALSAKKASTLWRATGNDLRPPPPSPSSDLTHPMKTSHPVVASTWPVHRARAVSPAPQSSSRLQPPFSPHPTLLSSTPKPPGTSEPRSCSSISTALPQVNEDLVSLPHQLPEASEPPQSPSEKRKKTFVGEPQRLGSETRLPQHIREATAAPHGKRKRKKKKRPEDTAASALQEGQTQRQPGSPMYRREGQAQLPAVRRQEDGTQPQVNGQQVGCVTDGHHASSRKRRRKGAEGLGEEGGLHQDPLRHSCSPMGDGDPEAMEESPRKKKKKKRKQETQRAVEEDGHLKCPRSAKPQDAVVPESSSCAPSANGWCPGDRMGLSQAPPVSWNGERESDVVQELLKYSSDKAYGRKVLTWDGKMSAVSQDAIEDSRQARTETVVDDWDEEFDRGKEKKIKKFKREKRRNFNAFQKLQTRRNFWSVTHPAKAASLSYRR
Procedure, shortened: as §1

[3] = target: T2, USP38 (UniProt Q8NB14)
T2 sequence (whole entry): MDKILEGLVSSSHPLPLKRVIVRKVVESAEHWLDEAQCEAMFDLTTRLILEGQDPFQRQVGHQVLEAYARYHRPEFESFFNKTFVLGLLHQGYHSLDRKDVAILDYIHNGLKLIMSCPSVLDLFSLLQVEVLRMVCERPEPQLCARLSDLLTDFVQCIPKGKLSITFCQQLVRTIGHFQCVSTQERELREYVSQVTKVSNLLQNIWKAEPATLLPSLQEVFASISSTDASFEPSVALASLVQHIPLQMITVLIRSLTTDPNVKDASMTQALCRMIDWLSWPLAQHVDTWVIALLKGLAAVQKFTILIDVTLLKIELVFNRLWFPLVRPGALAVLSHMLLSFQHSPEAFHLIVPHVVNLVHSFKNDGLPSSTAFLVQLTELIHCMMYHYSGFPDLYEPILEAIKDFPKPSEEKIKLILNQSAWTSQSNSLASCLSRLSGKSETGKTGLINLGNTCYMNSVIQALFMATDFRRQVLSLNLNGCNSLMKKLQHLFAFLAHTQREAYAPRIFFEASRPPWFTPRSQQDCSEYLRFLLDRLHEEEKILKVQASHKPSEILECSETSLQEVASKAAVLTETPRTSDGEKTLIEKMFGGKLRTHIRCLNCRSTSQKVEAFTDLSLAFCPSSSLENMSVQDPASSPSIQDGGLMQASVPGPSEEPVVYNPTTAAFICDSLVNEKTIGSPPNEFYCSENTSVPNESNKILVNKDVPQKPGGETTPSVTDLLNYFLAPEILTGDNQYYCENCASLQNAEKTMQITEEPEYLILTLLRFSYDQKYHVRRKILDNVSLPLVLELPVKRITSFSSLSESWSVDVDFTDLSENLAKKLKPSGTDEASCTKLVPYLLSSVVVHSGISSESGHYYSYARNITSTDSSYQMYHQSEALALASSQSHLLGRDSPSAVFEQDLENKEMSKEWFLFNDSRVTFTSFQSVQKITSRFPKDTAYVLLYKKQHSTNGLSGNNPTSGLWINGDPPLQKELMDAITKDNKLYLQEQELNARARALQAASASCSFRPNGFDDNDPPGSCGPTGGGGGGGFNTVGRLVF
Procedure, shortened: as §1

[4] = target: T3, USP39 (UniProt Q53GS9)
T3 sequence (whole entry): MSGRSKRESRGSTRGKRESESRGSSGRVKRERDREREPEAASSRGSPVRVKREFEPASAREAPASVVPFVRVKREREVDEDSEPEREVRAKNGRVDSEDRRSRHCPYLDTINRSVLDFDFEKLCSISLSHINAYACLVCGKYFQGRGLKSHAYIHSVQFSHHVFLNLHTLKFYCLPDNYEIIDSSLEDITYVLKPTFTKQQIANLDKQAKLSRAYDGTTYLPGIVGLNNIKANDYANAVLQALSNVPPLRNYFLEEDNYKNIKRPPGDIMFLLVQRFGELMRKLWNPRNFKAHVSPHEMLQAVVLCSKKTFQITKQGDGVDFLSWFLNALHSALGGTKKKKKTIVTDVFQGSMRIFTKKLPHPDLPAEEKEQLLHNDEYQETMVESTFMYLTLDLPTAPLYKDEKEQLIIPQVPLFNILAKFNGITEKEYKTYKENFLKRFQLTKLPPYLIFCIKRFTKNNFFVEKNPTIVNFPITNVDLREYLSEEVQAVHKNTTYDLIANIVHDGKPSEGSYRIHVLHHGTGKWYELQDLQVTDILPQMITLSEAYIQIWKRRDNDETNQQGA
Procedure, shortened: as §1

[5] = target: T4, USP4 (UniProt Q13107)
T4 sequence (whole entry): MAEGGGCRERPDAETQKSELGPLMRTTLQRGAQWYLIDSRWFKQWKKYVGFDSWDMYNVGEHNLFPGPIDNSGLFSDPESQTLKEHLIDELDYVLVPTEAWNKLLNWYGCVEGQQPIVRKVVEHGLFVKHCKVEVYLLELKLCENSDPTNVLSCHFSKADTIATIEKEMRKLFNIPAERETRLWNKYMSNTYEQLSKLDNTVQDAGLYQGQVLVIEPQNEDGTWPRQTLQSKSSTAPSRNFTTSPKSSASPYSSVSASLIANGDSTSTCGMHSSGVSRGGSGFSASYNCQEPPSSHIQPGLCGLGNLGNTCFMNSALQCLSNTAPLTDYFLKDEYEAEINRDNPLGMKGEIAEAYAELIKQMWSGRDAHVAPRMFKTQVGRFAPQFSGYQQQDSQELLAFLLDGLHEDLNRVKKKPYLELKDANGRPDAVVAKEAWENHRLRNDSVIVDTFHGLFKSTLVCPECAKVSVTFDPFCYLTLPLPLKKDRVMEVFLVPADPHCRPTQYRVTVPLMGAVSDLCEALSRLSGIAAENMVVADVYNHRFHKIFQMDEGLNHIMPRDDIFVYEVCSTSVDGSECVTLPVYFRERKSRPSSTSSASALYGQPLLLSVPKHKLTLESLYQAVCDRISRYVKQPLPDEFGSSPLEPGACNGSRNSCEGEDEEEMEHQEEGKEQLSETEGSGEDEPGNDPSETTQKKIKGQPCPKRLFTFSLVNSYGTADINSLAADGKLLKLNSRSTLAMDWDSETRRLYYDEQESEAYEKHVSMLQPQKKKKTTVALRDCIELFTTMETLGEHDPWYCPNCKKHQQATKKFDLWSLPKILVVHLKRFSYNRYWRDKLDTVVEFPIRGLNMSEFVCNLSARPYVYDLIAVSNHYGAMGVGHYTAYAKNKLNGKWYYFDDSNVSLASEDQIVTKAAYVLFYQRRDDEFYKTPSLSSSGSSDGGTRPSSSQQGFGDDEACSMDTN
Procedure, shortened: as §1

Measured: log2 ratio of Biotin-Ahx-Ub-VS probe labelling

USP34, sequence (Q70CQ2 whole entry, the tested form may be a part): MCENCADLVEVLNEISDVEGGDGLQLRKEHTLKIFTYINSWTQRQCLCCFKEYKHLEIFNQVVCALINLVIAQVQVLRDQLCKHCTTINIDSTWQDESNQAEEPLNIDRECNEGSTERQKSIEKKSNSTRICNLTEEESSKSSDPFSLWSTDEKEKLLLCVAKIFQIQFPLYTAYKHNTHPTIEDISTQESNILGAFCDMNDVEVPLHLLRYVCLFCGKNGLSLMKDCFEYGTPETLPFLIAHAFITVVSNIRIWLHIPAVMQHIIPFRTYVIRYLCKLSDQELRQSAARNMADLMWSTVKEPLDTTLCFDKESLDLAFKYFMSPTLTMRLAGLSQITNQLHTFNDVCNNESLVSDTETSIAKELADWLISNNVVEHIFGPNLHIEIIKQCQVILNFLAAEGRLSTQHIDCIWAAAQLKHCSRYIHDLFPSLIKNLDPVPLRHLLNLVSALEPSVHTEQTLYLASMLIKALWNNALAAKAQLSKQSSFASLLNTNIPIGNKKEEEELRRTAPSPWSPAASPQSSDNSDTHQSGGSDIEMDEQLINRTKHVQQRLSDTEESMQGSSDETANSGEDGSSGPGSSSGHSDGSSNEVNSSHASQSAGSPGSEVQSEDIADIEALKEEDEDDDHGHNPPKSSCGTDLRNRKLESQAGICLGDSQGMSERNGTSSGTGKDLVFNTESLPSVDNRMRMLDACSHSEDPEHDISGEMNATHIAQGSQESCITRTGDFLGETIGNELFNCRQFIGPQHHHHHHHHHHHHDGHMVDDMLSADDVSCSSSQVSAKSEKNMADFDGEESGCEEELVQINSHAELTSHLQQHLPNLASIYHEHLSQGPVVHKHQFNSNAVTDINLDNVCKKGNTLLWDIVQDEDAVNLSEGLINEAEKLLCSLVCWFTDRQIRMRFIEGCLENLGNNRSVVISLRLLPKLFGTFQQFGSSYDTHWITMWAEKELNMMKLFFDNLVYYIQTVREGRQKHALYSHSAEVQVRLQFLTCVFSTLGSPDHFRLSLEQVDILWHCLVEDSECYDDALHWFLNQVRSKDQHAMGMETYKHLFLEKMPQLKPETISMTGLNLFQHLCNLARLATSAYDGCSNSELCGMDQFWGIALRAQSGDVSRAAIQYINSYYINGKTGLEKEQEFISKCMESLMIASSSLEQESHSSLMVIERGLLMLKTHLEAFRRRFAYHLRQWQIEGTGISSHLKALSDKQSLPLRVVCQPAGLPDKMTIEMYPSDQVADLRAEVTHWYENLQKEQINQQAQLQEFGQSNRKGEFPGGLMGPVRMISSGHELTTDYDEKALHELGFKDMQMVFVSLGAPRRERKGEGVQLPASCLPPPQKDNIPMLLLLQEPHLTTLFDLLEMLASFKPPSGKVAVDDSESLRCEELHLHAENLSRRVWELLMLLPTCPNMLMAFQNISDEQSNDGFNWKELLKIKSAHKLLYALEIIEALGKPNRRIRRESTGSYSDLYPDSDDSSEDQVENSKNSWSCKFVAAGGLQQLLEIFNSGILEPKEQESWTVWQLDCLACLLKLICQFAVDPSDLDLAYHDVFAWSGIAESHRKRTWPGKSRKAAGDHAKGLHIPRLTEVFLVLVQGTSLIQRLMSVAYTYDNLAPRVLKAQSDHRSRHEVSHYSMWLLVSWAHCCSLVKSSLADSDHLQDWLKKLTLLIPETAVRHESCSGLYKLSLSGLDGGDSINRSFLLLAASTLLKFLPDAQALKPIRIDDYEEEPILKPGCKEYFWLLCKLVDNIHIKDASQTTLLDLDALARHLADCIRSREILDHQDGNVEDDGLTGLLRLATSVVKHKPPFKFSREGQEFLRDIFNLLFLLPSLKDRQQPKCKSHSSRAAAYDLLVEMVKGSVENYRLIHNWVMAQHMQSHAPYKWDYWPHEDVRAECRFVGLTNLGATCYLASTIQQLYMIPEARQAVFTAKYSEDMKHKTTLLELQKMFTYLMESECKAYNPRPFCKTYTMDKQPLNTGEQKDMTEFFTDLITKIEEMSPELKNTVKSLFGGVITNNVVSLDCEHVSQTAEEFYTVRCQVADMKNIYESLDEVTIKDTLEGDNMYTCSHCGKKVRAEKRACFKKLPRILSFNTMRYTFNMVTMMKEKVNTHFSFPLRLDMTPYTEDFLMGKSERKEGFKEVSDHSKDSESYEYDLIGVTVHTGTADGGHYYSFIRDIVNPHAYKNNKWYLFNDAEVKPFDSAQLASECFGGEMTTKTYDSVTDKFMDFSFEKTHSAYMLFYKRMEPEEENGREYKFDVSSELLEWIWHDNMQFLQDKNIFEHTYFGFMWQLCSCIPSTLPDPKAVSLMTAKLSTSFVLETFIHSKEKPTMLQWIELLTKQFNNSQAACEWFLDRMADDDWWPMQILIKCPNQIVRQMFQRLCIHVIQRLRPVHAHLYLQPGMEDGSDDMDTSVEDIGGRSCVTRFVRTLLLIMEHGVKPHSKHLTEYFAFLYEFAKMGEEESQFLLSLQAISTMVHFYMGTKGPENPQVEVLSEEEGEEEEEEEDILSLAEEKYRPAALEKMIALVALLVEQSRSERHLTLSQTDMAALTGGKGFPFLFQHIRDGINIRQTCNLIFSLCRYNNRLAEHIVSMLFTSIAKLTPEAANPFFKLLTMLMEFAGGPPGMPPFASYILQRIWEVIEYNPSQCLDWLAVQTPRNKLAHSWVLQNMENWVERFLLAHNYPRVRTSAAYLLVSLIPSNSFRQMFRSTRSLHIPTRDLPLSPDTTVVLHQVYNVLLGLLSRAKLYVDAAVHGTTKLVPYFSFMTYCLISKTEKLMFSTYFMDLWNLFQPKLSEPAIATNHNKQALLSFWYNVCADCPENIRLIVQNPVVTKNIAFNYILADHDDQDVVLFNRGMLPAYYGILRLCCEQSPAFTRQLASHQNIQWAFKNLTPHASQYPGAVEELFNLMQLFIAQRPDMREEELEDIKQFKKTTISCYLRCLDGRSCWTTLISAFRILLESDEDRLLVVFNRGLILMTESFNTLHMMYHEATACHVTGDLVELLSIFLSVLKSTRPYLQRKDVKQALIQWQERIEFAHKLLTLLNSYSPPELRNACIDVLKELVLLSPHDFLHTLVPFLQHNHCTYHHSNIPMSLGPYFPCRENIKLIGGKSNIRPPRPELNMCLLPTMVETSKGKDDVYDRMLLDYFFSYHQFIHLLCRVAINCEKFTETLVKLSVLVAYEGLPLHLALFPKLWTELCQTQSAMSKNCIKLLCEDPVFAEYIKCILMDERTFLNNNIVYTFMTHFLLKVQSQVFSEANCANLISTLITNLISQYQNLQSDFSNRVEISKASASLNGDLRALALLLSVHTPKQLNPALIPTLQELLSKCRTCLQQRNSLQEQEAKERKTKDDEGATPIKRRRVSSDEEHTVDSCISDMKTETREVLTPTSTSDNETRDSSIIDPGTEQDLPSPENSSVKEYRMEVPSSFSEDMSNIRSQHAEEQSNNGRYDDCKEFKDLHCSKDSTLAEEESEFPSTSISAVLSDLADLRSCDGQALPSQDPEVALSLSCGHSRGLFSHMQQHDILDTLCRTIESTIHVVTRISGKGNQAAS

Cc1ccc(C)c(NC(=O)CCl)c1
inactive: [1] -0.458 | [2] -0.1 | [3] -0.159 | [4] 0.199 | [5] -0.443
